Bioassay records as filed in PubChem BioAssay.
Sampled rows, rich in hits. Any-hit rate of the full collection: about 19%.
HT1080 IDH1KD tx: qHTS for induction of synthetic lethality in tumor cells producing 2HG: qHTS for the HT-1080-IDH1KD cell line; AID 686971, 2013; Potency, µM (series often up to 46.1 µM), for the others: at the top dose activity, negative = toxicity, most hits filed as cytotoxic; HT-1080 IDH1 knockdown viability, ATP luminescence, 48 h; 360,000 tested, 2% active;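 note: potency is the fitted concentration of half-maximal effect; 0% = DMSO wells and -100% = cell-free medium wells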
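Cytotoxicity counter-line: IDH1KD HT-1080, 48 h, CellTiter-Glo. Curves classed by r2, magnitude and activity.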
HT1080-NT tox: qHTS for induction of synthetic lethality in tumor cells producing 2HG: qHTS for the HT-1080-NT fibrosarcoma cell line | HT-1080-NT fibrosarcoma viability, CellTiter-Glo ATP luminescence, 48 h | Potency, µM (doses to about 46.1 µM), for the others: at the top dose activity, negative = less viability, most hits filed as cytotoxic | 360,000 tested, 1.6% active;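 note: NT is the 2HG producing partner of a matched IDH1 knockdown line; potency is the fitted concentration of half-maximal effect; 0% = DMSO-treated cells and -100% = media-only wells without cells; nearly all actives have a fitted effect of over 55% in size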
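Viability by CellTiter-Glo luminescence after 48 h compound exposure at 37C of HT-1080-NT cells (750/well, RPMI, 5% FBS). % activity scaled between DMSO wells and medium-only wells, then curve-fitted and categorized by curve class.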
IL1B secr inh: qHTS for Inhibitors of Inflammasome Signaling: IL-1-beta AlphaLISA Primary Screen; activity change, % at 57.5 µM; THP-1 LPS/ATP IL-1B secretion, AlphaLISA, 16 h; hits give low values; 360,000 tested, 4.7% active; in the data active = activity change below about -50%; inconclusive = mostly about -30% to -49%
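THP-1 cells pretreated 1 hr with compounds (up to 57.5 uM final), then stimulated with LPS (250 ng/mL final) plus ATP (1.25 mM final); secreted IL-1B measured by AlphaLISA after 16 hr, decreased signal indicating inhibition.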
ELG1 repair inh: qHTS screen for small molecules that inhibit ELG1-dependent DNA repair in human embryonic kidney (HEK293T) cells expressing luciferase-tagged ELG1; HEK293T ELG1-luciferase reporter, luminescence, 16 h; DNA damage induced by 5-fluorouridine; Potency, µM (highest dose often 46.1 µM), without a hit: at the highest dose activity change, negative = inhibition, usual class: inhibitors; 330,000 tested, 2.3% active; AID 504467, 2011; note: potency is the fitted concentration of half-maximal effect; nearly all actives have a fitted effect of over 55% in size
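Overnight (16 hr) co-exposure of 2,000 cells/well to 5-fluorouridine and compound at 37 °C preceded detection. Luciferase was quantified via ONE-Glo luminescence; loss of signal denotes inhibition.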
DT40 TDP1 no CPT: qHTS for Inhibitors of human tyrosyl-DNA phosphodiesterase 1 (TDP1): qHTS in cells in absence of CPT. AID 686978, 2013. Potency, µM (highest dose often 46.2 µM), for inactives: at the top dose activity change, negative = growth inhibition, most hits filed as inhibitors. DT40 Tdp1-/- hTDP1 cells, no CPT, ATP luminescence, 48 h. 420,000 tested, 15% active; note: potency is the fitted concentration of half-maximal effect; nearly all actives have a fitted effect of over 55% in size
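DT40 Tdp1-/-;hTDP1 cells, no CPT (DMSO vehicle only), 400 cells/well; compounds pin-transferred; ≥48 hr, 37 °C; CellTiter-Glo 30 min RT dark, luminescence read.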
TDP1 cell CPT: qHTS for Inhibitors of human tyrosyl-DNA phosphodiesterase 1 (TDP1): qHTS in cells in presence of CPT | 420,000 tested, 12% active | Potency, µM (titrated, usually from 46.2 µM), inactives show at the top dose activity change, negative = growth inhibition, most hits filed as inhibitors | chicken DT40 Tdp1-/-;hTDP1 cells + 20 nM CPT, ATP luminescence, 48 h; note: potency is the fitted concentration of half-maximal effect; nearly all actives have a fitted effect of over 55% in size
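Chicken DT40 Tdp1-/- cells stably complemented with human TDP1 were seeded at 400 cells/well in medium containing 20 nM camptothecin, exposed to pin-transferred compounds, and grown at 37 °C for at least 48 hr. Viability was read as ATP luminescence.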
The depositor's hits bear a star; ? = inconclusive; . = no result shown; [ ] = another dose, or the depositor's remark. Unless noted, calls come from the whole dose curve; as a rule, active = well fitted curve in the direction sought with a large enough effect; inconclusive = small, poorly fitted or top-dose-only effect, or another doubt; inactive = no such curve, though single readings can be large; an effect the other way counts as inactive or inconclusive. Unless noted, % is set by controls: 0 for no effect and ±100 for the full control effect.

SMILES | HT1080 IDH1KD tx | HT1080-NT tox | IL1B secr inh | ELG1 repair inh | DT40 TDP1 no CPT | TDP1 cell CPT
OC12CC3C[C@H](C1)C(N1CCOCC1)[C@@H](C3)C2 (stereo partly drawn) | 1.5% | 6.5% | 12.1 | 4.6% | 0.6% | -7.1%
O=C(CCCn1c(=O)[nH]c2cc(Cl)ccc2c1=O)NCCCN1CCN(c2ccc(F)cc2)CC1 | -0.7% | 0.2% | ? | ? | 20.6µM* | 16.4µM*
Cc1noc(C)c1NC(=O)N(C)C[C@H]1Oc2ccc(NC(=O)Nc3ccc(C(F)(F)F)cc3)cc2C(=O)N([C@H](C)CO)C[C@@H]1C | 5.7% | 15.8% | -4.5 | ? | -3.9% | -7.8%
O=C(NCCCN1CCN(CCCNC(=O)c2cccc(Cl)c2)CC1)c1cccc(Cl)c1 | 1.1% | -1.0% | -56.5* | 4.1% | ? | 18.4µM*
CCc1ccc(CNC(=O)CCCC(=O)n2nc(C)c3ccccc32)cc1 | 3.2% | 15.9% | -13.5 | 1.0% | 19.3% | 5.0%
CCOC(=O)c1ccc(NC(=O)Cc2ccc(-n3c(CC)nc4cccnc43)cc2)cc1 | . | . | . | . | 25.9µM* | 18.4µM*
Cc1ccc(NS(=O)(=O)c2ccc3c(c2)n(C)c(=O)n3C)cc1 | 1.7% | -0.5% | -12.2 | 13.5% | -20.6% | ?
CN1CCN(C2CCN(c3cccc(Cl)c3)CC2)CC1CCO (stereo not drawn) | -0.6% | -3.1% | 7.3 | 6.0% | ? | -8.0%
Cc1c(C(=O)NCc2cccc(Br)c2)oc2ccc3c(c12)C(=O)CC(C)(C)O3 | . | . | . | . | 14.6µM* | ?
COc1ccc(-c2ccc(SCC(=O)c3cccs3)nn2)cc1OC | -13.4% | -3.3% | -18.2 | 5.6% | 16.4µM* | ?
O=C(CN1CCN(Cc2ccc(F)cc2Cl)CC1)NCc1ccccc1 | 0.6% | -0.3% | -7.8 | -20.0% | -20.6% | ?
CCOC(=O)[C@]12CCCC=C1N(Cc1ccc(Cl)cc1Cl)C(=O)[C@H](CC(=O)N1CCN(C(=O)c3ccco3)CC1)C2 | ? | -24.4% | -13.8 | . | 16.4µM* | ?
CCOC(=O)CNS(=O)(=O)c1ccc2c3c(cccc13)C(=O)N2CC | 0.4% | -0.1% | -86.0* | ? | 1.0% | 2.8%
O=c1[nH]c2ccccc2nc1-c1nnnn1C1CCCC1 | 7.6% | -0.9% | 9.1 | . | -20.5% | -12.0%
Fc1ccccc1CNCC1CCCO1 (stereo not drawn) | 0.8% | 8.8% | 5.7 | 5.4% | 1.9% | 1.3%
Cc1ccc(-c2ccc(C)c(N)c2C)c(C)c1N | 2.3% | -0.5% | 16.8 | -29.4% | -19.8% | -26.2%
Cc1noc(C)c1C(=O)OCC(=O)Nc1ccccc1C(=O)NC(C)c1ccccc1 (stereo not drawn) | -2.2% | -22.0% | -9.8 | ? | 20.6µM* | 29.1µM*
COc1ccc2[nH]c(=O)c(CN(C(=O)C(C)C)c3ccccc3OC)cc2c1 | 0.0% | 15.8% | 2.2 | 0.0% | ? | ?
Fc1ccccc1-c1nc(NCC2CC2)nc2ccsc12 | -10.7% | 0.9% | 0.6 | . | ? | ?
O=C(NCCOc1nc(N2CCCCC2)nc(N2CCCCC2)n1)Nc1ccccc1 | -10.3% | 2.3% | -63.3* | ? | 23.1µM* | ?
COC(=O)C[C@H]1CC[C@@H](NC(=O)Nc2c(C)noc2C)[C@@H](CO)O1 | 17.4% | 12.2% | -9.6 | . | 2.0% | 10.7%
COCCNC(=S)N(Cc1cccs1)Cc1cc2cccc(C)c2[nH]c1=O | -14.6% | -17.8% | -56.2* | ? | ? | -15.3%
O=C1C2CC3N1CCC31c3ccccc3-n3c1c2ccc3=O (stereo not drawn) | 8.0% | 2.0% | 10.9 | . | ? | ?
COc1cccc(-n2cc(C(=O)Nc3ccccc3C(N)=O)c3ccccc3c2=O)c1 | . | . | . | . | 10.3µM* | ?
Cc1cc(C)cc(C(=O)Nc2ccc(N3CCN(C(=O)c4ccco4)CC3)cc2)c1 | -2.6% | -2.8% | -51.9* | 20.6µM* | 16.4µM* | ?
SMILES | HT1080 IDH1KD tx | HT1080-NT tox | IL1B secr inh | ELG1 repair inh | DT40 TDP1 no CPT | TDP1 cell CPT
Cc1ccc(S(=O)(=O)NCC(=O)OCC(=O)c2c(N)n(C)c(=O)n(C)c2=O)cc1 | 8.0% | 1.5% | 4.2 | 2.4% | -17.2% | ?
CCCCN1C(=N)N([C@@H](CN2CCC[C@H]2CN2C(N)=NC[C@@H]2Cc2ccccc2)C(C)C)C[C@H]1Cc1ccccc1 | 5.1% | 0.0% | -6.4 | 12.3% | 16.4µM* | ?
COC(=O)[C@H](CC(C)C)NS(=O)(=O)NC(=O)OC(C)(C)C | . | . | . | . | -0.5% | -15.4%
COc1cccc(OC2(C)CCN(Cc3ccc(-c4ccccn4)cc3)C2)c1 (stereo not drawn) | -24.3% | -26.4% | -11.7 | . | ? | 20.6µM*
O=C(NCCc1ccc(Cl)cc1)Nc1ccc(Cl)cc1 | 9.7% | -0.7% | 12.7 | ? | ? | -23.9%
CC(C)OC(=O)/C(C#N)=C/c1cn(Cc2ccccc2)c2ccccc12 | -1.8% | 0.5% | -13.1 | ? | ? | ?
O=C(COC(=O)c1cccc(S(=O)(=O)N2CCCC2)c1)Nc1ccccc1 | 23.2% | 26.6% | -18.5 | 12.0% | -11.0% | -7.3%
COc1ccc(-c2csc(NCCc3nc4cc(Cl)c(N5CCCCC5)cc4n3CCOCCO)n2)cc1 | 0.6% | 0.0% | -0.4 | . | 9.2µM* | 23.1µM*
COc1cccc(C(=O)NCC(=O)N/N=C/c2ccc3c(c2)OCO3)c1 | 3.3% | 3.2% | 55.1 | ? | 5.2% | 0.8%
c1ccc2c(c1)CCCN2c1nc2ccccc2n2cnnc12 | 0.3% | 3.0% | 32.5 | ? | ? | ?
